The structures appear in SMILES notation. The panel holds about 83,000 compounds, 20% with a hit somewhere; the sample as a whole holds those more often.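 A percent growth of 40 corresponds to 60% growth inhibition; 0 means no net growth; -100 means all cells died. Active threshold: below 10.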 Activity calls are given as the source filed them.

This test deals with HL-60(TB) leukemia. The test is described as follows: NCI-60 one-dose screen, 48 h (100 = growth as untreated, 0 = no growth, -100 = all killed). Conditions: 10 µM unless noted.
For `COC(=O)[C@]12CC[C@@H](C)[C@H](C)[C@@H]1C1=CC[C@@H]3[C@@]4(C)C(C=O)=C[C@@](C)(COS(C)(=O)=O)[C@@H]4C(=O)C[C@@]3(C)[C@]1(C)CC2`, the growth was 31.5% (inactive).
As for `COc1ccccc1CNCCCN1C(=O)c2ccc3c4c(ccc(c24)C1=O)C(=O)N(CCCCNCCCN)C3=O`, the growth is -34.2% (active).
Turning to `CC(C)(C)n1cc(-c2ccnc(NCCCNS(=O)(=O)c3ccc(F)cc3)c2)c(-c2cccc(O)c2)n1`, the growth is 39.9% (inactive).
To `C#CCNC(=O)c1cccc2c1cc(C)n2-c1nc2c(c(NCc3ccccc3)n1)CCCC2` belongs 0.47% (active).
For the compound `N#Cc1c(-c2ccccc2)nc(SCc2nnc(-c3ccc(Cl)cc3)o2)[nH]c1=O`, the growth is 92.2% (inactive).
Then `COc1cc2c(=O)n(CCCN(C)C)c3c4cc5c(cc4ccc3c2cc1OC)OCO5`, with 55% (inactive).
Then `Cc1cc(C)c(NC(=O)c2sc3nc4c(cc3c2N)CCCCCC4)c(C)c1`, with -20.2% (active); and `COc1ccc(-c2nc(Cl)c3c(C)nn(-c4ccc(F)cc4)c3n2)cc1`, with 98.3% (inactive); and `Nc1nnc(CSc2nnc3n(Cc4ccccc4)c(=O)c4c5c(sc4n23)CCCC5)s1`, with 76.9% (inactive).
On to `Clc1ccc(Nc2scc3[n+]2CCC3)cc1`, for which the growth was 98.3% (inactive).
For the compound `C=C1C(=O)O[C@H]2[C@H]1CC/C(COC(=O)CCCCCC(=O)OC/C1=C/CC[C@@]3(C)O[C@H]3[C@H]3OC(=O)C(=C)[C@@H]3CC1)=C\CC[C@@]1(C)O[C@@H]21`, the growth was -30% (active).
For the compound `COc1ccc2c(c1)c(-c1cc(-c3cn(C)c4ccc(OC)cc34)on1)cn2C`, the growth is 101% (inactive).
To `CN1C2C=CC(=O)C1C1C(=O)N(c3ccccc3)C(=O)C12` (centres undefined) belongs 55.7% (inactive).
To `COC(=O)CCC/C=C\C[C@H]1C=CC(=O)/C1=C/C[C@@H](O)CCc1cccc(C(F)(F)F)c1` belongs -18.2% (active); to `CC/C(=C(\c1ccc(O)cc1)c1ccc(OCCN(C)CCN(C)C(=O)CCCCC(=O)c2c(C)[nH]c(/C=C3\N=C(c4ccc[nH]4)C=C3OC)c2C)cc1)c1ccccc1`, 103% (inactive); to `CC(C)(C)CC(C)(C)c1ccc(OCCOCC[N+](C)(C)Cc2ccccc2)cc1`, -63.5% (active).
On to `CCOC(=O)c1cc2c(n1Cc1cc(OC)cc(OC)c1Br)-c1nc(NC(C)=O)sc1CCC2`, for which the growth is 43.1% (inactive).
To `COc1cccc(CC(C)=C(c2ccc(OCCN3CCCCC3)cc2)c2ccc(OCCN3CCCCC3)cc2)c1` belongs -57.5% (active); to `Oc1cc(/C=C/c2nc(N3CCOCC3)c3cc(Cl)c(Cl)cc3n2)cc(O)c1O`, 99.4% (inactive).
Then `CC(C)(C#N)Nc1ccccc1`, with 105% (inactive).
Then `Cc1ccc([P+](Cc2ccc([N+](=O)[O-])cc2)(c2ccc(C)cc2)c2ccc(C)cc2)cc1`, with -43.8% (active).
Turning to `CCN1CCN(c2nc(NNC(=O)Cc3ccccc3)nc(N3CCN(C(c4ccccc4)c4ccccc4)CC3)n2)CC1`, the growth is -53.9% (active).
With `COc1ccc(N(c2nc(-c3ccc([N+](=O)[O-])cc3)cs2)C(C)C)cc1`, the growth was 90.1% (inactive).
With `O=C(CCCSc1nc(-c2ccccc2)cc(-c2ccccc2)n1)NO`, the growth is -26.2% (active).
Take `Cc1nc2cc(Nc3nc(Nc4ccc(F)cc4)nc(N4CCCC4)n3)ccc2n1Cc1ccccc1`: the growth is -41.5% (active).
On to `Cc1ccc(S(=O)(=O)n2cc(-c3csc(-c4cn(C)c5ncccc45)n3)c3ccccc32)cc1`, for which the growth was 61.9% (inactive).
Regarding `Nc1ccc(C2=NN(C(=O)c3cc(-c4ccc(Cl)cc4)nc4ccccc34)C(c3ccc(Cl)cc3)C2)cc1` (centres undefined), the growth is -4.63% (active).
For `CCOC(=O)NC(=S)n1oc(=O)c2ccccc21`, the growth is 104% (inactive).
Then `CCc1nn2c(-c3ccccc3)c(-c3cc(OC)c(OC)c(OC)c3)nc2s1`, with 68% (inactive).
Then `COc1ccc(SC2c3ccc(O)cc3Oc3nc(N)c(C#N)c(N)c32)cc1` (centres undefined), with 46.9% (inactive).
On to `Oc1c(I)cc(I)cc1CNCCCN(Cc1ccccn1)Cc1ccccn1`, for which the growth was -27.1% (active).
As to `CCOC(=O)Nc1ccc(-c2ccc3c(c2)NC(=O)/C3=C\c2ccc[nH]2)cc1`, the growth is 98.5% (inactive).
Take `CNC(=O)c1cc(Oc2ccc3nc(NC(=O)Nc4ccc(C(F)(F)F)cc4)sc3c2)ccn1`: the growth was 120% (inactive).
With `CCN(CCCCCCCCCCN1CC(=O)N(CCCCCCCCCCN(CC)Cc2ccccc2OC)CC1=O)Cc1ccccc1OC`, the growth is -67.9% (active).
To `C=C1C(=O)O[C@H]2[C@H]1CC/C(COC(=O)NCCOCCOCC(=O)Nc1ccc(OC)c(C(N)=O)c1O)=C\CC[C@@]1(C)O[C@@H]21` belongs -6.3% (active).
Take `O=C(Nc1ccsc1C(=O)NC1CCCCC1)c1ccc(F)cc1`: the growth is 90.2% (inactive).
Then `COC(=O)C(C(C[N+](=O)[O-])c1ccccc1)=P(c1ccccc1)(c1ccccc1)c1ccccc1` (centres undefined), with 80.5% (inactive); and `COC(=O)c1cc(-c2ccc(Cl)c(Cl)c2)[nH]c(=O)c1C#N`, with 101% (inactive); and `CC(C)=CCc1cc(O)cc2c1OC(C=C(C)C)C1=C2C(=O)C2=C(C1=O)S(=O)(=O)CCN2` (centres undefined), with -31.5% (active).

The values above are taken from PubChem BioAssay (NCI).
